PubChem BioAssay AID720540 (National Center for Advancing Translational Sciences (NCATS), 2013)
Hit rate of the full screen: of about 1,300 compounds, about 460 (35%) were called active. Inconclusive results (about 39%) are left out. Calls come from the whole dose curve; as a rule, active = well fitted inhibition curve with a large enough effect; inconclusive = small, poorly fitted or top-dose-only effect; inactive = flat fitted curve, though single readings scatter. Some of the results follow.

What follows are compounds tested against Protein phosphatase EYA2 (Homo sapiens) (UniProt O00167) (assay: qHTS for Inhibitors of the Phosphatase Activity of Eya2: Confirmatory Assay for Cherry-picked Compounds). Conditions: purified EYA2 phosphatase activity, qHTS confirmation; series mostly up to 46.1 µM.
Sequence of Protein phosphatase EYA2 (Homo sapiens) (O00167 whole entry, looked up): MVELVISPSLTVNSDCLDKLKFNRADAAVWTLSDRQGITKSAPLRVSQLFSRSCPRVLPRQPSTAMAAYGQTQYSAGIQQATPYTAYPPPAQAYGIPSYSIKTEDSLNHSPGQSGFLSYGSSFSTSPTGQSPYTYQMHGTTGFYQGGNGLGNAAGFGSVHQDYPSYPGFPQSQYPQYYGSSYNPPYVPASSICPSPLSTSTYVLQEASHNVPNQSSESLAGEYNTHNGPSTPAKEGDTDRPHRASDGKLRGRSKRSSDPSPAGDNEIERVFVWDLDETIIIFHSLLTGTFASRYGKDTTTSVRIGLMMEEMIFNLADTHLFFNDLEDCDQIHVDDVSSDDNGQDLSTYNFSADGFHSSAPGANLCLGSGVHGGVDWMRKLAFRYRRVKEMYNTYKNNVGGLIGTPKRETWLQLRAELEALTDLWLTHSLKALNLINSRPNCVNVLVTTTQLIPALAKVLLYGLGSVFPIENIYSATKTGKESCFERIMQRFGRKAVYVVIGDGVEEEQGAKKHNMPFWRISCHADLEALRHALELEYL
Procedure, shortened: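 Eya2 (0.2 uM working solution) preincubated 10 min at room temperature with compound in pH 7.5 HEPES buffer with MgCl2, BSA, DTT. OMFP added (50 uM working solution), 10 min more; fluorescence 485/525 nm, normalized to EGTA and DMSO.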
Note: nearly all actives have a fitted effect of over 65% in size.
Potency is the fitted concentration of half-maximal effect.

SMILES	Potency
Cc1n[nH]c(=S)n(NC(=O)CC(=O)Nn2c(=S)[nH]nc(C)c2=O)c1=O	1.51 µM (active)
Nc1nccnc1C(=O)OCC(=O)Nc1ccc2[nH]c(=O)[nH]c2c1	13.5 µM (active)
Cc1cc(Nc2ccccc2C(=O)O)n(-c2cccc(Cl)c2)n1	6.75 µM (active)
CN(C)c1ccc2c(c1)C(=NO)c1ccccc1-2	9.53 µM (active)
CCc1cc2c(=O)[nH]c(-c3ccccn3)nc2s1	1.69 µM (active)
Cc1cc(C)c(C#N)c(Sc2nnnn2-c2ccccc2)n1	inactive
Cc1nc2c(C(=O)Nc3ccc(N4CCCC(O)C4)cc3)snc2c(=O)[nH]1 (configuration not stated)	inactive
Cc1ccc(NC(=S)N2CCc3[nH]c4ccccc4c3C2)cc1	inactive
O=C(NN=C1CCCC1)c1[nH]c2ccc(Br)cc2c1-c1ccccc1	inactive
CN(C)c1ccc(/C=C2\c3ccccc3-c3ccc(N(C)C)cc32)cc1	5.36 µM (active)
Cc1ccc(NC(=O)CN2C(=O)S/C(=C\c3cc(Cl)c(OCC(=O)O)c(Cl)c3)C2=O)cc1	19 µM (active)
Cn1nnnc1SCC(=O)Nc1ccc2c(c1)OCO2	inactive
CC1CCN(CC2C(=O)O[C@@H]3C[C@@]4(C)CCC[C@H](C)C4=C[C@H]23)CC(C)(C)C1 (some centres not stated)	inactive
CCN(CC)CCNC(=O)c1ccc(N)cc1	inactive
N#C/C(=C\c1ccc(OC(=O)c2ccc(Br)s2)cc1)c1nc2ccccc2[nH]1	inactive
Cc1ccc(Nc2nc(N)nc(CSc3nnc(C)s3)n2)cc1	inactive
Cc1ccc(NC(=O)c2cc3c(CO)cnc(C)c3oc2=Nc2cccc(C(N)=O)c2)cc1	inactive
COc1ccc(-c2ccc(SCc3cccnc3)nn2)cc1OC	16.9 µM (active)
Cc1cc(Br)c(NC(=O)c2ccccc2[N+](=O)[O-])cc1C	inactive
CN(C)c1ccc(/C=C2\C(=O)/C(=C/c3ccc(N(C)C)cc3)c3ccccc32)cc1	4.26 µM (active)
CC1CCC2C(=O)N(c3ccc(C(=O)Oc4cccc5cccnc45)cc3)C(=O)C2C1 (configuration not stated)	8.49 µM (active)
N#C/C(=C/c1ccc(OC(=O)c2ccc(Br)s2)cc1)c1nc2ccccc2[nH]1	inactive
CC1CCN(C(=O)Nc2ccc3nc(-c4ccco4)c(-c4ccco4)nc3c2)CC1	6.75 µM (active)
Cc1ccc(C(=O)Oc2ccc(C(=S)N3CCOCC3)cc2)cc1	1.2 µM (active)
CCN1C(=O)/C(=C2/C=Cc3ccccc3N2CC)SC1=S	3.79 µM (active)

SMILES	Potency
COc1ccc(NC(=O)c2[nH]c(C)c(C(C)=O)c2C)cc1Cl	inactive
CCc1nc2ccc(C(=O)NCCCN(C)C)cn2c1N(C)Cc1ccc(OC)cc1	inactive
COc1ccc(N2CCN(C(c3ccco3)c3sc4nc(C)nn4c3O)CC2)cc1 (configuration not stated)	inactive
COc1cc2[nH]cc(C(=O)NCc3ccccc3)c(=O)c2cc1OC	5.36 µM (active)
O=C(O)c1ccc(Nc2cnc3ccccc3n2)cc1	inactive
COc1cc(NC(=O)c2ccc(S(=O)(=O)N(C)c3ccccc3)cc2)cc(OC)c1	inactive
CCOc1ccc(NC(=O)COc2cccc3cccnc23)cc1S(=O)(=O)N1CCCC1	19 µM (active)
O=C(Nc1cccc(-c2nnc(-c3ccco3)o2)c1)c1ccccc1	inactive
COc1ccccc1C(CCNCc1ccc(N(C)C)cc1)c1ccc(OC(C)C)cc1 (configuration not stated)	6.01 µM (active)
C=C(CC[C@]12OC(C(=O)O)C(O)(C(=O)O)C(C(=O)O)(O1)C(OC(=O)/C=C/[C@@H](C)C[C@@H](C)CC)C2O)[C@@H](OC(C)=O)[C@H](C)Cc1ccccc1 (some centres not stated)	19 µM (active)
CN1C(=O)/C(=C2\SC(=S)N(NC(=O)c3cccnc3)C2=O)c2ccccc21	9.53 µM (active)
O=C1C(N2CCOCC2)=Cc2cccc3cccc1c23	19 µM (active)
CC(=O)Nc1ccc(S(=O)(=O)NC2=C(N3CCN(Cc4ccccc4)CC3)C(=O)c3ccccc3C2=O)cc1	19 µM (active)
Cc1cccc(C)c1OCc1cc(C(=O)N2CCN(c3ccccc3)CC2C)no1 (configuration not stated)	inactive
CNC(=O)c1cc2c(cn1)[nH]c1ccccc12	inactive
CN(C)c1ccc(C=C2c3ccccc3-c3ccccc32)cc1	7.57 µM (active)
O=C(Nc1nncs1)c1cc(-c2ccco2)nc2ccccc12	19 µM (active)
O=C(O)c1cc(-c2ccc(/C=C3\NC(=O)N(c4ccc(Cl)cc4)C3=O)o2)ccc1Cl	8.49 µM (active)
CCCSC1=N/C(=C\C=C\c2ccco2)C(=O)S1	9.53 µM (active)
O=C(C1CCN(c2nnc(-n3cccc3)s2)CC1)N1CCOCC1	inactive
CN(C)c1ccc(C(=C2C=CC(=[N+](C)C)C=C2)c2ccc(N(C)C)cc2)cc1	6.01 µM (active)
CCn1ccnc1CNCc1cn(-c2cc(C)ccc2C)nc1-c1ccccc1	15.1 µM (active)
NC(=O)C1CCN(c2oc(-c3cccs3)nc2S(=O)(=O)c2ccc(Br)cc2)CC1	inactive
C[N+](C)(CCCCCI)c1ccc(/C=C/c2nc3ccccc3s2)cc1	13.5 µM (active)
O=C(O)c1ccccc1-c1ccccc1C(=O)Nc1ccc2oc(=O)c3ccccc3c2c1	8.49 µM (active)

SMILES	Potency
O=C(Nc1cc(S(=O)(=O)N2CCOCC2)ccc1Cl)c1cc(=O)c2ccccc2o1	inactive
COc1ccc(N(CC(=O)Nc2nc3ccc(C)cc3s2)S(=O)(=O)c2c(C)nn(C)c2C)cc1	inactive
Cc1ccc(C(=O)Oc2cc(C)n(C)c(=O)c2)cc1	1.51 µM (active)
CCN(CC)c1ccc(NC(=S)NC(=O)c2cccs2)cc1	13.5 µM (active)
O=S(=O)(O)c1ccc2c(N=Nc3ccc(S(=O)(=O)O)c4ccccc34)c(O)c(S(=O)(=O)O)cc2c1	7.57 µM (active)
CCn1c(SCC(=O)N2CCN(c3ccccc3)CC2)nc2c(c1=O)SC(C)C2 (configuration not stated)	inactive
N#C/C(=C\c1ccc(OC(=O)c2ccc(Cl)s2)cc1)c1nc2ccccc2[nH]1	inactive
CCC(=O)NC(=S)Nc1ccc(NC(=O)COc2ccc([N+](=O)[O-])cc2)cc1	inactive
O=C(O)c1c(Br)c(Br)c(Br)c(Br)c1C1c2ccc(O)cc2Oc2cc(O)ccc21	1.35 µM (active)
Oc1c(Br)cc(Br)cc1CNc1cccc2cccnc12	7.57 µM (active)
CCOC(=O)c1ncccc1NC(=O)CC(=O)Nc1cccnc1C(=O)OCC	3.79 µM (active)
CCC(C)C(CO)NC(=O)/C=C/[C@H]1O[C@@H](n2cnc3c(NC(=O)c4ccccc4)ncnc32)[C@H](O)[C@@H]1O (some centres not stated)	inactive
CCOC(=O)N1CCN(S(=O)(=O)c2ccc(C(=O)NNc3nc4ccc(Cl)cc4s3)cc2)CC1	inactive
COc1cc2c(cc1OC)-c1cc(Nc3ccc(C)cc3)nc(=O)n1CC2	5.36 µM (active)
Nc1ccccc1C(=O)NNc1c2ccccc2nc2ccccc12	8.49 µM (active)
Cn1c2ccccc2c2nnc(SCC(=O)Nc3cccc(O)c3)nc21	13.5 µM (active)
Cn1c(-c2cc(Cl)ccc2O)nc2c1c(=O)[nH]c(=O)n2Cc1ccccc1	inactive
O=C(Nc1ccccc1)C1=C(c2ccccc2)S(=O)(=O)CCS1(=O)=O	13.5 µM (active)
O=c1c(O)c(-c2ccc(O)cc2O)oc2cc(O)cc(O)c12	8.49 µM (active)
CC(=O)Nc1ccc(S(=O)(=O)O)c2cc(S(=O)(=O)O)c(N=Nc3ccc(N=Nc4ccc(S(=O)(=O)O)cc4)c4ccc(S(=O)(=O)O)cc34)c(O)c12	1.51 µM (active)
CC1CCCN(c2ccc3nc4ccccc4c(=O)n3n2)C1 (configuration not stated)	13.5 µM (active)
O=c1c(CO)cc(CO)cc(CO)c1O	5.36 µM (active)
COc1ccc(C(NC(C)=O)c2ccc3cccnc3c2O)cc1OC (configuration not stated)	1.69 µM (active)
Cc1c(CCC(=O)NCCCCCC(=O)O)c(=O)oc2cc3occ(-c4ccccc4)c3cc12	15.1 µM (active)
COc1ccc(C(=O)Oc2ccc(=O)n(-c3ccccc3)n2)cc1	8.49 µM (active)

SMILES	Potency
Cc1nc(S/C(=C\c2ccc(-c3ccc(C(=O)O)c(Cl)c3)o2)C(=O)O)n[nH]1	15.1 µM (active)
Cc1ccc(C(=O)Oc2ccc3ccc(=O)oc3c2)cc1	1.9 µM (active)
CCN(CC)c1ccc(N=Cc2cc(Br)ccc2O)cc1	inactive
CN1C=C/C(=C\c2cc[n+](C)c3ccccc23)c2ccccc21	16.9 µM (active)
CC(NC(=O)c1cc2c(s1)CS(=O)(=O)C2)c1ccccc1 (configuration not stated)	inactive
Cc1ccc(SCc2nc(N)nc(Nc3ccccc3C)n2)cc1C	inactive
CCOC(=O)CNC(=O)C1CCCN(c2ncccn2)C1 (configuration not stated)	inactive
COc1ccc(C2CC(c3ccccc3OC(=O)/C=C/c3ccccc3)=NN2C(C)=O)cc1 (configuration not stated)	19 µM (active)
O=C(O)c1ccc(-c2ccc(/C=c3/sc4nc5ccccc5n4c3=O)o2)cc1Cl	5.36 µM (active)
CCN1C(=O)c2cccc3c(S(=O)(=O)N(C(C)=O)c4ccc(OC(C)=O)cc4)ccc1c23	15.1 µM (active)
CC(=O)NC(c1ccc(Cl)cc1)c1ccc2cccnc2c1O (configuration not stated)	2.13 µM (active)
CCC(=O)Nc1ccc(-c2nnc(SCc3ccccc3)n2C)cc1	inactive
S=C(NCCCc1cnc[nH]1)NCCCN(Cc1ccc(Cl)cc1)c1ccc(-c2ccccc2)cn1	16.9 µM (active)
CCOc1ccc(NC(=O)COc2ccc3c(c2)CCC3)cc1OC	inactive
Cc1cnc2c(C)ccc(C)c2c1/C=C/c1ccc(N(C)C)cc1	6.01 µM (active)
COc1ccccc1NC(=O)NCCN1CCN(C(=O)Nc2ccccc2OC)CC1	inactive
Cc1c(C(=O)/C=C/N(C)C)nnn1-c1ccc(Cl)cc1Cl	inactive
O=C(Nc1ccc(S(=O)(=O)Nc2cnc3ccccc3n2)cc1)c1ccc(Cl)c([N+](=O)[O-])c1	16.9 µM (active)
O=C(CCn1c(=O)oc2ccccc21)NCc1ccc2c(c1)OCO2	inactive
O=[N+]([O-])c1ccccc1/C=C\C=N\N1CCN(c2ccccc2)CC1	9.53 µM (active)
O=C(CCN1C(=O)/C(=C\C=C\c2ccccc2)SC1=S)Nc1ccc(C(=O)O)cc1	inactive
Cc1cccc(C)c1Nc1c(-c2ccccn2)nc2ccccn12	7.57 µM (active)
